Measured values: PubChem BioAssay AID1159580 (chemical genetic matrix, 2015)
The whole screen tested about 5,500 compounds, of which about 2,000 (36%) were called active. Inconclusive results (about 18%) are left out. No stated cut-off is given here; in the data, active means normalized growth mostly below about 0.91 (no sharp cut-off); inconclusive means no clear call, values can overlap the other calls; inactive means mostly above about 0.92. The list shows a part of the results.

Assay: chemical genetic growth profiling, strain panel (AID 1159580);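 further: tested at 20 µM; growth read once vehicle control cultures reached saturation at 30 °C; 1 = growth at the plate median or of vehicle wells; lower values mean less growth of the strain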
Conditions: S. cerevisiae deletion strains, growth OD

Measured: normalized growth

CCCCCN=C(N)N/N=C\c1c[nH]c2ccc(OC)cc12
inactive: locus YAL013W, strain DEP1, active compounds read low 1.01 | locus YAL021C, strain ccr4, active compounds read low 0.985 | locus YAL026C, strain drs2, active compounds read low 0.928 | locus YAL030W, strain snc1, active compounds read low 1.01 | locus YBL061C, strain skt5, active compounds read low 1.01 | locus YBR009C, strain hhf1, active compounds read low 0.985 | locus YBR021W, strain FUR4, active compounds read low 0.989 | locus YBR023C, strain chs3, active compounds read low 0.988 | locus YBR171W, strain sec66, active compounds read low 1.03 | locus YBR229C, strain ROT2, active compounds read low 1 | locus YBR231C, strain swc5, active compounds read low 1 | locus YBR279W, strain paf1, active compounds read low 1.01 | locus YCL011C, strain gbp2, active compounds read low 1 | locus YCL016C, strain dcc1, active compounds read low 0.985 | locus YCL029C, strain bik1, active compounds read low 1.03 | locus YCL069W, strain vba3, active compounds read low 1.02 | locus YCR088W, strain abp1, active compounds read low 1.02 | locus YDL005C, strain med2, active compounds read low 1.01 | locus YDL035C, strain GPR1, active compounds read low 0.989 | locus YDL040C, strain nat1, active compounds read low 0.998 | locus YDL074C, strain BRE1, active compounds read low 1.01 | locus YDL101C, strain DUN1, active compounds read low 1.01 | locus YDL134C, strain PPH21, active compounds read low 0.997 | locus YDL185W, strain tfp1, active compounds read low 1.06 | locus YDL192W, strain arf1, active compounds read low 1.03 | locus YDR001C, strain nth1, active compounds read low 1.01 | locus YDR069C, strain doa4, active compounds read low 1.02 | locus YDR101C, strain arx1, active compounds read low 1.02 | locus YDR137W, strain rgp1, active compounds read low 1.07 | locus YDR150W, strain NUM1, active compounds read low 1.02 | locus YDR159W, strain sac3, active compounds read low 0.965 | locus YDR162C, strain NBP2, active compounds read low 0.993 | locus YDR195W, strain ref2 1.01 | locus YDR297W, strain sur2, active compounds read low 1 | locus YDR318W, strain mcm21, active compounds read low 1.02 | locus YDR334W, strain swr1, active compounds read low 1.01 | locus YDR335W, strain msn5, active compounds read low 1.01 | locus YDR388W, active compounds read low 1.03 | locus YDR392W, strain spt3, active compounds read low 0.911 | locus YDR502C, strain sam2, active compounds read low 1 | locus YEL003W, strain gim4, active compounds read low 1.01 | locus YEL037C, strain rad23, active compounds read low 1.01 | locus YEL061C, strain CIN8 (second series), active compounds read low 1.01 | locus YEL061C, strain CIN8, active compounds read low 0.994 | locus YER015W, strain faa2, active compounds read low 0.982 | locus YER016W, strain bim1, active compounds read low 1 | locus YER110C, active compounds read low 1.05 | locus YER111C, strain swi4, active compounds read low 1.02 | locus YER155C, strain BEM2 (second series), active compounds read low 0.968 | locus YER155C, strain BEM2, active compounds read low 1.01 | locus YER167W, strain BCK2, active compounds read low 1.01 | locus YFR010W, strain ubp6, active compounds read low 1.03 | locus YGL078C, strain dbp3, active compounds read low 1.02 | locus YGL086W, strain mad1, active compounds read low 1.01 | locus YGL167C, strain pmr1, active compounds read low 1.01 | locus YGL173C, strain kem1, active compounds read low 1.01 | locus YGL227W, strain vid30, active compounds read low 1.02 | locus YGL240W, strain doc1, active compounds read low 1.01 | locus YGL248W, strain PDE1, active compounds read low 1 | locus YGL253W, strain hxk2, active compounds read low 1.03 | locus YGR078C, strain PAC10, active compounds read low 1.02 | locus YGR135W, strain pre9, active compounds read low 1.02 | locus YGR229C, strain SMI1, active compounds read low 0.997 | locus YGR252W, strain gcn5, active compounds read low 1.01 | locus YHR013C, strain ard1, active compounds read low 1.03 | locus YHR027C, strain rpn1, active compounds read low 1 | locus YHR030C, strain SLT2, active compounds read low 1.01 | locus YHR079C, strain IRE1 (second series), active compounds read low 1.01 | locus YHR094C, strain hxt1, active compounds read low 1.02 | locus YHR129C, strain ARP1, active compounds read low 0.999 | locus YHR142W, strain chs7, active compounds read low 0.993 | locus YHR200W, strain rpn10, active compounds read low 1.04 | locus YIL066C, strain RNR3, active compounds read low 0.996 | locus YIL073C, strain SPO22, active compounds read low 1.02 | locus YIL125W, strain kgd1, active compounds read low 1.01 | locus YIR030C, strain dcg1, active compounds read low 1.02 | locus YJL092W, strain hpr5, active compounds read low 1.01 | locus YJL095W, strain BCK1 (second series), active compounds read low 1.01 | locus YJL095W, strain BCK1, active compounds read low 0.987 | locus YJL115W, strain asf1, active compounds read low 1 | locus YJL129C, strain trk1, active compounds read low 1.02 | locus YJL134W, strain LCB3, active compounds read low 1.01 | locus YJL154C, strain vps35, active compounds read low 1.01 | locus YJL164C, strain tpk1, active compounds read low 0.978 | locus YJL166W, strain qcr8, active compounds read low 1.02 | locus YJL168C, strain set2, active compounds read low 1.02 | locus YJL187C, strain SWE1 (second series), active compounds read low 1 | locus YJL187C, strain SWE1, active compounds read low 1
